Bioassay records as filed in PubChem.
The list is not random: actives were taken first. Their share in the collection is about 3%.
Hsp90 Hop PPI: qHTS Assay for Disrupters of an Hsp90 Co-Chaperone Interaction. Hsp90 C-terminal peptide / TPR2A (Hop) interaction, human. AlphaScreen TPR2A-His6 binding biotin-Hsp90 C-terminal peptide. Potency, µM (series often up to 57 µM), inactives show top-dose activity change, negative = inhibition. actives 0.44% (n = 71,000). AID 595, 2007; active = well fitted curve in either direction with a large enough effect; inconclusive = small, poorly fitted or top-dose-only effect, or another doubt; note: potency is the fitted concentration of half-maximal effect; % is set by controls: 0 for no effect and ±100 for the full control effect
UbGFP stabilizer: Ubiquitin-GFP Assay | Potency, µM (titrated, usually from 45.9 µM), inactives show at the top dose activation (GFP accumulation), most hits filed as activators | Ubiquitin-GFP reporter cells, proteasome inhibition, GFP fluorescence; response scale: untreated = 0%, 10 µM MG-132 = 100% | 67,000 tested, under 10 active; active = well fitted activation curve with a large enough effect, not every such curve was filed as active; inconclusive = small, poorly fitted or top-dose-only effect, or another doubt; inactive = no such curve, though single readings can be large or run the other way; note: potency is the fitted concentration of half-maximal effect
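U2OS cells expressing ubiquitin(G76V)-GFP, seeded overnight in 0.5% FBS medium, then treated 4 hr at 37 C across 46 uM to 2.9 nM. GFP-positive cells counted by laser cytometry (488 ex/515 em); %activity scaled between basal and 10 uM MG-132.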
ERK AVP block: qHTS Assay for Inhibitors of the ERK Signaling Pathway using a Homogeneous Screening Assay | Potency, µM (series often up to 57.5 µM), for inactives: top-dose activity, negative = inhibition, usual class: inhibitors | actives 0.99% (n = 72,000) | HEK293-V1b, vasopressin-stimulated pERK AlphaScreen; note: potency is the fitted concentration of half-maximal effect; % is set by controls: 0 for no effect and ±100 for the full control effect; nearly all actives have a fitted effect of over 55% in size
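Phosphorylated ERK1/2 detected via AlphaScreen bead proximity in lysates of V1b-expressing HEK293 cells given 25 nM vasopressin for 5 min after 30 min compound exposure (37 °C). AC50 from Hill equation; basal DMSO 0%, vasopressin 100%.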
HBB splicing: qHTS Assay for Modulators of Hemoglobin Beta Chain Splicing | HBB splicing reporter cell assay, activation; EGFP reporter with mutant IVS2-654 intron; response scale: normalised to 500 nM splice-correcting PNA | Potency, µM (top dose mostly 46.1 µM), inactives show at the highest dose activation, hits mostly activators | actives 0.06% (n = 65,000) | AID 925, 2007; note: potency is the fitted concentration of half-maximal effect; 0% is about no effect
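Compounds were applied for 2 days to HeLa EGFP-654 cells, 500/well in Optimem with 2% FCS. The reporter's EGFP is disrupted by mis-splicing of beta-globin intron IVS2-654. Readout: summed well GFP fluorescence from 488 nm laser scanning; reference was 500 nM antisense […] 654 PNA.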
Epigenetic mod: qHTS Assay for Epigenetic Modulators. mouse C127i GFP locus derepression, cytometry, 30 h. Potency, µM (doses to about 46.1 µM), without a hit: top-dose GFP derepression (activation). actives 0.09% (n = 68,000); note: % of control where 0% means no effect
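Locus derepression in mouse mammary C127i cells whose integrated CMV-GFP reporter is normally silent; GFP expression after 30 h compound treatment was quantified by counting fluorescent cells.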
Tau filament bind: qHTS Assay for Tau Filament Binding; Microtubule-associated protein tau (Homo sapiens), P10636; recombinant tau filaments, thioflavin S fluorescence, 15 h; filaments grown with octadecylsulfate alongside compound; Potency, µM (doses to about 57.1 µM), without a hit: top-dose activity change, negative = inhibition; actives 2% (n = 71,000);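 note: potency is the fitted concentration of half-maximal effect; % is set by controls: 0 for no effect and ±100 for the full control effect; actives lower thioflavin S fluorescence by blocking filaments or displacing dye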
Target sequence (P10636 whole entry, looked up): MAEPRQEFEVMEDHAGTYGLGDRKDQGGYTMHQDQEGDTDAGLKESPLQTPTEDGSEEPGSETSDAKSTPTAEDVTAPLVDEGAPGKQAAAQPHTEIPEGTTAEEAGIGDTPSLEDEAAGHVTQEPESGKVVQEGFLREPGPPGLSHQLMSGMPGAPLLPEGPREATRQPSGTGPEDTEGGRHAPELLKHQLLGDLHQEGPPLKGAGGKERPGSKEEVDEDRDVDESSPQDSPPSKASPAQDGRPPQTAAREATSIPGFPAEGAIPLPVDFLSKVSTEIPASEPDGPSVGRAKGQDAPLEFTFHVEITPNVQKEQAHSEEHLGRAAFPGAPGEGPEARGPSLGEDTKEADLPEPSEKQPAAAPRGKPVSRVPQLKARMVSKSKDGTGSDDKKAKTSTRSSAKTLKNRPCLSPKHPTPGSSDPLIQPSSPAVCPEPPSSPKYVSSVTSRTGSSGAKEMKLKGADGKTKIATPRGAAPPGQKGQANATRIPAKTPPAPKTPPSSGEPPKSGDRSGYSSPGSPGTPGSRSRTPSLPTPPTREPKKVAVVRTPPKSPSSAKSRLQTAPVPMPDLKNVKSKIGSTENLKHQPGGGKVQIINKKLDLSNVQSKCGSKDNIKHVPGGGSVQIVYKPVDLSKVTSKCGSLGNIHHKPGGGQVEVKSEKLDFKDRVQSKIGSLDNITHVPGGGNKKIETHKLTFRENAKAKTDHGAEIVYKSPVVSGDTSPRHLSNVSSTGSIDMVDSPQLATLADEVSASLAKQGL
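Read-out: ThS fluorescence, 450 nm excitation/510 nm emission; lower signal marks blocked filament formation or displaced dye. Tau at 1 uM with 30 uM ODS, 10 uM ThS, 5 mM DTT, 100 mM NaCl, 10 mM HEPES pH 7.4; 15 h, 37 C.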
Hsp90 TPR2A CRC: Confirmation Concentration-Response Assay and Counterscreen for Disrupters of an Hsp90 Co-Chaperone Interaction. shares compounds with Hsp90 Hop PPI. AlphaScreen TPR2A-His6 / biotin-Hsp90 peptide binding. activity, negative = inhibition, % at 40 µM or 46 µM, hits read low. actives 100% (n = 45);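 active = compound lowering the Hsp90 and TPR2A binding signal, whether or not the linker counterscreen also flagged it as an artifact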
Numbers without * were called inactive; [ ] = another dose, or the depositor's remark. Unless noted, calls come from the whole dose curve; as a rule, active = well fitted curve in the direction sought with a large enough effect; inconclusive = small, poorly fitted or top-dose-only effect, or another doubt; inactive = no such curve, though single readings can be large; an effect the other way counts as inactive or inconclusive.

How did O=C(Nc1cccc(Cl)c1)Nc1ccc2c(c1)OCO2 do in these assays?
Hsp90 Hop PPI: -13%; UbGFP stabilizer: -5%; ERK AVP block: inconclusive; HBB splicing: 0%; Epigenetic mod: -2%; Tau filament bind: 13µM*

Results for Cc1oc(/N=C/c2ccccc2O)c(C#N)c1C ?
Hsp90 Hop PPI: -3%; UbGFP stabilizer: 3%; ERK AVP block: 12%; HBB splicing: 0%[9.22 µM]; Epigenetic mod: 0%; Tau filament bind: -10%

What do the screens show for `Cc1ccc(S(=O)(=O)CCc2nnc(NC(=O)c3ccccn3)s2)cc1`?
Hsp90 Hop PPI: 6.3µM*; UbGFP stabilizer: -2%; ERK AVP block: -13%; HBB splicing: 2%; Epigenetic mod: 0%; Tau filament bind: 8%; Hsp90 TPR2A CRC: -100*[alpha-screen platform artifact]

What do the screens show for `COc1ccc(C(=O)N2CCN(c3ccc(C)c(C)c3)CC2)cc1OC`?
Hsp90 Hop PPI: -8%; UbGFP stabilizer: 17%; HBB splicing: -1%; Tau filament bind: -6%

Results for Cc1ccc(N[C@H](c2ccccc2)c2ccc3cccnc3c2O)cc1 ?
Hsp90 Hop PPI: -20%[11 µM]; UbGFP stabilizer: 0%[9.17 µM]; ERK AVP block: -8%[11.5 µM]; HBB splicing: 1%[9.22 µM]; Epigenetic mod: 3%[9.22 µM]; Tau filament bind: -17%[11.4 µM]

What do the screens show for `CC(C)(CC(=O)Nc1ccccc1)C(=O)O`?
Hsp90 Hop PPI: -3%[11 µM]; UbGFP stabilizer: -7%[9.17 µM]; ERK AVP block: -25%[11.5 µM]; HBB splicing: 3%[9.22 µM]; Epigenetic mod: 1%[9.22 µM]; Tau filament bind: 6%[11.4 µM]

Results for Cc1ccc(S(=O)(=O)NC(=O)c2cc(C)n(CCCn3ccnc3)c2C)cc1 ?
Hsp90 Hop PPI: 4µM*; UbGFP stabilizer: 3%; ERK AVP block: 3%; HBB splicing: 1%; Epigenetic mod: 2%; Tau filament bind: -1%; Hsp90 TPR2A CRC: -100*[alpha-screen platform artifact]

What do the screens show for `O=c1c(-c2cc(F)cc(F)c2)nc2cnc(N3CCNCC3)nc2n1Cc1ccc(F)cc1`?
Hsp90 Hop PPI: 24%; UbGFP stabilizer: 8%; ERK AVP block: inconclusive; HBB splicing: -1%; Epigenetic mod: -5%[9.22 µM]; Tau filament bind: 4µM*

How did CC(=O)OC(C)(C)N=Nc1ccc(Br)cc1 do in these assays?
Hsp90 Hop PPI: inconclusive; UbGFP stabilizer: 6%[9.17 µM]; HBB splicing: 3%[9.22 µM]; Epigenetic mod: -2%[9.22 µM]; Tau filament bind: -7%[11.4 µM]

Results for C/C(=C\C(=O)c1ccc(F)cc1)Nc1ccc(N2CCOCC2)cc1 ?
Hsp90 Hop PPI: -11%; UbGFP stabilizer: -2%; ERK AVP block: inconclusive; HBB splicing: 1%; Epigenetic mod: -3%; Tau filament bind: 6.3µM*

How did C[C@H](CCC(=O)NN)[C@@H]1CC[C@@H]2[C@H]3CC[C@H]4C[C@@H](O)CC[C@@]4(C)[C@@H]3CC[C@]21C do in these assays?
Hsp90 Hop PPI: -4%[11 µM]; UbGFP stabilizer: -5%[9.17 µM]; ERK AVP block: 18%[11.5 µM]; HBB splicing: 3%[9.22 µM]; Epigenetic mod: -1%[9.22 µM]; Tau filament bind: -3%[11.4 µM]

Results for COc1ccccc1Nc1nc(-c2cccs2)cs1 ?
Hsp90 Hop PPI: -19%; UbGFP stabilizer: 6%; ERK AVP block: inconclusive; HBB splicing: 3%; Epigenetic mod: 2%; Tau filament bind: 13µM*

How did Cc1cc(=O)oc2cc(O)c(CN(C)CC(=O)O)cc12 do in these assays?
Hsp90 Hop PPI: -2%[11 µM]; UbGFP stabilizer: -8%[9.17 µM]; ERK AVP block: 0%[11.5 µM]; HBB splicing: 0%[9.22 µM]; Epigenetic mod: -1%[9.22 µM]; Tau filament bind: -1%[11.4 µM]

What do the screens show for `Oc1c([C@H](Nc2ccccn2)c2ccccc2)ccc2cccnc12`?
Hsp90 Hop PPI: inconclusive; UbGFP stabilizer: -4%[9.17 µM]; ERK AVP block: -11%[11.5 µM]; HBB splicing: 2%[9.22 µM]; Epigenetic mod: 6%[9.22 µM]; Tau filament bind: -14%[11.4 µM]

How did CC1C(NC(=O)/C(=N/OC(C)(C)C(=O)O)c2csc(N)n2)C(=O)N1S(=O)(=O)O (stereo unspecified) do in these assays?
ERK AVP block: 1%

What do the screens show for `O=C(CN1CC(=O)Oc2ccccc21)OCC(=O)c1ccccc1`?
Hsp90 Hop PPI: 3.2µM*; UbGFP stabilizer: -7%; ERK AVP block: -9%; Epigenetic mod: 0%; Tau filament bind: -4%; Hsp90 TPR2A CRC: -100*[alpha-screen platform artifact]

What do the screens show for `Cc1cc(C(=O)CSc2nc(N)cc(N)n2)c(C)n1CCc1ccc(F)cc1`?
Hsp90 Hop PPI: -19%; UbGFP stabilizer: -4%; ERK AVP block: 13µM*; HBB splicing: -1%[57.5 µM]; Epigenetic mod: -2%; Tau filament bind: 20%

How did CCOC(=O)N1CCC(Nc2c(OCC)c(=O)c2=O)CC1 do in these assays?
Hsp90 Hop PPI: -2%[2.3 µM]; UbGFP stabilizer: -12%; ERK AVP block: 10%; HBB splicing: 0%; Tau filament bind: -6%

What do the screens show for `CN1CCC[C@H](C(=O)OCC(=O)[C@]2(O)CC[C@@H]3[C@H]4CCC5=CC(=O)CC[C@@]5(C)[C@H]4[C@@H](O)C[C@]32C)C1`?
Hsp90 Hop PPI: -3%[11 µM]; UbGFP stabilizer: -6%[9.17 µM]; ERK AVP block: 4%[11.5 µM]; HBB splicing: 3%[9.22 µM]; Epigenetic mod: -2%[9.22 µM]; Tau filament bind: -3%[11.4 µM]

What do the screens show for `CCOc1ccc(C2c3c(oc4cc(C)c(C)cc4c3=O)C(=O)N2CCCN(C)C)cc1OC` (stereo unspecified)?
Hsp90 Hop PPI: -4%; UbGFP stabilizer: 3%; HBB splicing: 0%; Tau filament bind: 25µM*

What do the screens show for `CN1CCN(Cc2cc(COCc3ccccc3)c3cccnc3c2O)CC1`?
Hsp90 Hop PPI: 1.6µM*; UbGFP stabilizer: -8%; ERK AVP block: -4%; HBB splicing: 1%; Epigenetic mod: 6.3µM*; Tau filament bind: 2%; Hsp90 TPR2A CRC: -100*[alpha-screen platform artifact]

How did Nc1nc2c(ncn2[C@@H]2O[C@H](CO)[C@@H](O)[C@H]2O)c(=O)[nH]1 do in these assays?
ERK AVP block: -18%

What do the screens show for `O=C(Nc1cccc(C(=O)N2CCOCC2)c1)c1ncn[nH]1`?
Hsp90 Hop PPI: 25µM*; UbGFP stabilizer: 1%; ERK AVP block: 5%; HBB splicing: 2%; Epigenetic mod: 0%; Tau filament bind: 6%; Hsp90 TPR2A CRC: -83*[alpha-screen platform artifact]

What do the screens show for `CCC(=C(CC)c1ccc(O)cc1)c1ccc(O)cc1`?
Hsp90 Hop PPI: -2%[26 µM]; UbGFP stabilizer: -7%[20.5 µM]; ERK AVP block: 23%[25.7 µM]; HBB splicing: 0%[20.6 µM]; Epigenetic mod: -3%[20.6 µM]; Tau filament bind: 5%[25.6 µM]
